Bioassay records: PubChem, National Center for Advancing Translational Sciences (NCATS)
Most compounds without a hit are left out; they make up all but 9.3% or so of the library.
Vaccinia Venus: vaccinia inhibition (Venus reporter); Vaccinia virus Venus reporter expression, fluorescence; 330,000 tested, 0.46% active; AID 720580; Potency, µM (series often up to 36.5 µM), without a hit: top-dose activity change, negative = inhibition, actives largely listed as inhibitors; calls by dose curve; tested in A549 cells; note: potency is the fitted concentration of half-maximal effect; nearly all actives have a fitted effect of over 30% in size
Sm TGR inh: S. mansoni TGR enzyme inhibition. Potency, µM (titrated, usually from 114 µM), for the others: at the highest dose activity change, negative = inhibition, most hits filed as inhibitors. purified TGR, DTNB reduction, TNB absorbance 405 nm. Q962Y6. 360,000 tested, 3% active; note: potency is the fitted concentration of half-maximal effect; nearly all actives have a fitted effect of over 60% in size
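TGR 20 nM + NADPH 100 uM (dispensed conc.), cpd preinc 15 min RT; start with NADPH (500 uM addition) then DTNB (15 mM addition). Kinetic TNB absorbance, 405 nm filter. Four-parameter Hill fit across titration.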
FMDV antiviral: antivirals against foot and mouth disease virus; FMDV antiviral cell-based qHTS; Potency, µM (top dose mostly 57.9 µM), without a hit: at the top dose activity change, negative = inhibition, actives largely listed as inhibitors; 410,000 tested, 1.2% active; calls by dose curve; tested in HEK293T cells; note: read-out not given here; potency is the fitted concentration of half-maximal effect; nearly all actives have a fitted effect of over 45% in size
HCV inh: blocks hepatitis C virus; Huh7.5.1 HCVcc-Cre infection, luciferase reporter, 44 h; Potency, µM (doses to about 41.8 µM), for inactives: at the highest dose activity change, negative = inhibition, most hits filed as inhibitors; 340,000 tested, 3.4% active; AID 651820; note: potency is the fitted concentration of half-maximal effect
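Infectious HCV cell culture screen: compound-treated cells (1,000/well, pre-plated 4 h) are infected with HCVcc-Cre at roughly 0.5 moi and grown 44 h. Infection is quantified by luciferase signal after 15 min substrate incubation at room temperature.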
VACV mCherry inh: vaccinia inhibition (mCherry reporter). Potency, µM (top dose mostly 36.5 µM), for inactives: at the highest dose activity change, negative = inhibition, hits mostly inhibitors. Vaccinia virus mCherry reporter infection, fluorescence. 310,000 tested, 0.63% active; calls by dose curve; tested in A549 cells; note: potency is the fitted concentration of half-maximal effect; nearly all actives have a fitted effect of over 35% in size
HCMV inh: human cytomegalovirus inhibition | activity change, negative = inhibition, % at 57.5 µM | 410,000 tested, 4.5% active | HFF cells, HCMV-luciferase reporter, 72 h; active compounds read low; in the data active = activity change below about -60%; inconclusive = no clear call, values can overlap the other calls; inactive = above about -39%
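Steps: HFFs plated, 16 h 37C; compounds added; HCMV-luciferase added to MOI 1 PFU/cell; 72 h 37C; OneGlo reagent, 5 min room temperature; luminescence read, normalized to controls.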
The depositor's hits bear a star; i = inactive; ? = inconclusive; / = no result given; [ ] = remark or other dose. Unless noted, calls come from the whole dose curve; as a rule, active = well fitted curve in the direction sought with a large enough effect; inconclusive = small, poorly fitted or top-dose-only effect, or another doubt; inactive = no such curve, though single readings can be large; an effect the other way counts as inactive or inconclusive. % is set by controls: 0 for no effect and ±100 for the full control effect.

SMILES	Vaccinia Venus	Sm TGR inh	FMDV antiviral	HCV inh	VACV mCherry inh	HCMV inh
CC(C)C[C@H]1CNC(=S)N1CC1CCCN1C[C@H](Cc1ccc(O)cc1)N1C[C@H](Cc2ccccc2)N(CC2CCCCC2)C1=S (stereo not given in full)	-24%	/	-9%	11µM*	?	-62*
CC(=O)CC1OC(=O)C(Br)=C1NCc1ccccc1 (stereo not given)	-8%	3.5µM*	/	?	i	?
COc1ccc(-c2noc(CN3CCCC(OCc4ccccn4)C3)n2)cc1 (stereo not given)	/	35µM*	?	?	/	0
CCOc1ccc(CCN2C(=S)N([C@@H](Cc3ccccc3)CN3CCC[C@@H]3CN3C(=S)NC[C@@H]3Cc3ccc(O)cc3)C[C@@H]2CC(C)C)cc1	-26%	/	-19%	/	-15%	1
CCOC(=O)c1ccc(NC(=S)NN2CCOCC2)cc1	-11%	?	70%	2%	-19%	109
CCc1ccccc1N(CC(=O)NCc1ccco1)C(=O)c1snc(C(N)=O)c1N	-19%	?	-25%	-5%	?	-4
COc1ccc(-c2cn(-c3ccccc3)c3[n+]2CCS3)cc1	-18%	-1%	?	?	-2%	-100*
CCOc1cc(C2C3=C(CCCC3=O)NC3=C2C(=O)CCC3)cc(Cl)c1O	-12%	-10%[11.4 µM]	28%	-3%	-13%	13
COc1ccc(-c2nc3n(c2C)CCC3)cc1	-4%[7.34 µM]	0%	52%	-15%	-2%[7.34 µM]	?
COc1cc(OCc2ccccc2)c(OC)c(OCc2ccccc2)c1	-5%	/	6%	10µM*	?	34
CC[C@]1(c2ccccc2OC)ON(c2ccccc2C(F)(F)F)C1=O	?	-3%	22µM*	?	-23%	-29
Cc1ccccc1NC(=S)N(Cc1ccccn1)Cc1ccccc1Cl	-7%	6%	28%	-22%	-14%	?
O=S(=O)(c1cc(F)ccc1F)N1CCN(c2ccccn2)CC1	/	1%	-20%	6%	/	-8
Oc1ccc2c(ccc3[nH]cnc32)c1	-20%	-4%	33%	-10%	-10%	-35
CCn1cc(CN2CCCC(CO)(Cc3ccc(F)cc3)C2)c2ccccc21 (stereo not given)	-3%	-33%	-22%	16%	?	-64*
CSc1nnc(-c2cccc(NC(=S)NN)c2)o1	-12%	-10%	4%	-14%	i	-66*
O=C(N/C(=C\c1ccco1)C(=O)N1CCCC1CO)c1ccccc1 (stereo not given)	23%	35µM*	5%	24%	-5%	-18
O=C(CN1CCC2(CC1)OCCO2)c1ccc2cc[nH]c2c1	-4%	45µM*	44%	15%	i	-66*
O=c1cnnc(N/N=C/c2cccs2)[nH]1	/	14%	-19%	30%	/	-32
NC(=O)Cc1nc(-c2ccc([N+](=O)[O-])cc2)cs1	-9%	0%	-3%	-3%	-14%	-93*
CCOC(=O)C1=C(O)/C(=C/c2ccc(OCC(=O)O)c(OC)c2)SC1=Nc1ccc(OC)cc1	-12%	-16%	-18%	-2%	i	-19
Cc1ccc(S(=O)(=O)N2CCN(c3nc(C(C)C)c4c(c3C#N)CC(C)(C)OC4)CC2)cc1	/	0%	-9%	7.1µM*	/	?
CC(=O)N1CCC2(CC1)CC(=O)c1cc(OCC(=O)NCc3ccco3)ccc1O2	/	25µM*	12%	10%	/	7
CCN(CC)C(=S)SC1CCCCN(C(=O)c2ccc(F)cc2)C1=O (stereo not given)	-11%	8%	-17%	14%	i	13
CCOc1ccc(CCNC(=O)c2ccc(CS(=O)Cc3ccc(Cl)cc3)o2)cc1OCC (stereo not given)	/	-30%	-11%	2.5µM*	/	-30
O=C(O)c1sc(C(=O)O)c(-c2ccccc2)c1-c1ccccc1	-14%	/	-12%	/	i	-28
CCOC(=O)CC1C(=O)NCCN1S(=O)(=O)c1cccc(C(F)(F)F)c1 (stereo not given)	-21%	-15%	-25%	5%	-4%	18
CC1CCN(S(=O)(=O)c2ccc3nc(Nc4cccc(C(F)(F)F)c4)ccc3c2)CC1	-3%[7.34 µM]	8%	-25%	/	-9%[7.34 µM]	-100*
